Compounds with a hit are over-represented: about 2.9% of the library has one in this group of screens.
MEKK2 mut-MEK5 = signal of MEK5 binding to mutant human MEKK2 PB1 domain | bead flow cytometry, Alexa488-MEK5 binding to MEKK2 mutant | 0.35% of 290,000 active | percent response, % at 10 µM; in the data active = percent response above about 24%, passing the limit was not always enough
dFosB act = activators of mouse delta FosB homodimer. 0.99% of 340,000 active. AID 493131. activation, % at 25 µM. purified delta FosB, TAMRA-CDK5 oligo fluorescence polarization; percent of positive-control signal above neutral wells;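 active = mean activation above about 17%, with every replicate also reaching it, limit read from the data, passing the limit was not always enough; inconclusive = only one of the two conditions met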
Target sequence (P13346 whole entry, looked up): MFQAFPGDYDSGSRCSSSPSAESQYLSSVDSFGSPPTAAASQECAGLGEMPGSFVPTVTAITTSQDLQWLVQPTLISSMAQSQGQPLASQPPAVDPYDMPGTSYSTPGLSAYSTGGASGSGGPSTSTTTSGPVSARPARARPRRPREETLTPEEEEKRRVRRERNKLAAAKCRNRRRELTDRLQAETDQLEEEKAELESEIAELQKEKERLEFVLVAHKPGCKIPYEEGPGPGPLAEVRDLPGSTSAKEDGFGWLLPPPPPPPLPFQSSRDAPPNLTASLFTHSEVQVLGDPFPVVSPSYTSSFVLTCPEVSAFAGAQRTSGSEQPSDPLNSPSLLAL
DNA FID counter = displaces DNA intercalator in HCV helicase counter-screen; AID 1845; 0.17% of 290,000 active; inhibition, % at 7.9 µM; DNA fluorescent intercalator displacement, fluorescence; in the data active = inhibition above about 37%;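 also: higher means more ethidium bromide displaced from hairpin DNA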
MEKK2wt PB1 HTS = raises or lowers MEK5 binding to wildtype human MEKK2 PB1 domain; AID 1531; binding response (% of control), % at 10 µM; bead flow cytometry, Alexa488-MEK5 binding to MEKK2 WT; actives lie on both sides; 1.1% of 290,000 active; Q9Y2U5; in the data active = binding response below about 67% or above about 130%; inconclusive = no clear call, values can overlap the other calls; inactive = in between
MEKK3 PB1 HTS = modulators (inhibitors or enhancers) of MEK5 binding to human MEKK3 PB1 domain; 1.4% of 290,000 active; bead-based flow cytometry, Alexa488-MEK5 binding to MEKK3; actives lie on both sides; 0 = blocked by unlabeled MEK5, 100 = vehicle; binding response (% of control), % at 10 µM; Q99759;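 active = binding response more than 3 SD above or below the average of its plate-row segment, actives on both sides; inconclusive = wells at one plate position flagged as instrument error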;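 also: Alexa488 bead fluorescence after subtracting the streptavidin-only scavenger bead signal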
MEKK2wt confirm = raises or lowers MEK5 binding to wildtype human MEKK2, retest; shares compounds with MEKK3 PB1 HTS; bead flow cytometry, Alexa488-MEK5 binding to MEKK2 WT; actives lie on both sides; binding response (% of control), % at 10 µM; 2.4% of 5,900 active; AID 1892; in the data active = binding response below about 16% or above about 210%; inactive = in between
MEKK2mut confirm = signal of MEK5 binding to mutant human MEKK2, retest; shares compounds with MEKK3 PB1 HTS; bead flow cytometry, Alexa488-MEK5 binding to MEKK2 mutant; percent response, % at 10 µM; 2% of 5,900 active; in the data active = percent response mostly above about 71%, no sharp cut-off; inactive = mostly below about 38%;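 also: higher means compound restores mutant binding toward wildtype level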
MEKK3 confirm = confirmation of inhibitors of MEK5 binding to human MEKK3; shares compounds with MEKK3 PB1 HTS; bead flow cytometry, Alexa488-MEK5 binding to MEKK3; stronger effect = lower value; binding response (% of control), % at 10 µM; 1.8% of 5,900 active; AID 1894;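 active = binding response below 72% of control, or above a set upper limit, though filed actives all read lower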
A number is an active result; . = inactive; ? = inconclusive; / = not tested or not shown; [ ] = another dose, or the depositor's remark.

SMILES | MEKK2 mut-MEK5 | dFosB act | DNA FID counter | MEKK2wt PB1 HTS | MEKK3 PB1 HTS | MEKK2wt confirm | MEKK2mut confirm | MEKK3 confirm
O=C(Nc1cccc(OC(=O)c2ccco2)c1)c1ccco1 | . | . | . | -1.0[inhibitor] | 0.0[inhibitor] | . | . | .
COC(=O)c1c(C)nn(-c2ccc(OC(F)(F)F)cc2)c1-c1snnc1C | . | / | . | . | . | / | / | /
COC(=O)c1cc(-c2cc(OC)ccc2OC)nc2c1c(=O)n(C)c(=O)n2Cc1ccccc1 | . | . | . | . | . | / | / | /
COc1ccccc1-n1c(SCC(N)=O)nc2sc3c(c2c1=O)CCC3 | . | . | . | . | . | / | / | /
Cc1ccc(CSCC(=O)N(C)CC(=O)Nc2ccc(Cl)c(Cl)c2)cc1 | / | . | / | / | / | / | / | /
C=CCNC(=O)COC(=O)C1CCN(S(=O)(=O)c2ccc3c(c2)OCCO3)CC1 | . | . | . | . | . | / | / | /
O=c1c([N+](=O)[O-])c[nH]c2ccccc12 | . | . | . | . | 135 | . | . | .
Cc1onc(-c2ccccc2Cl)c1C(=O)OCC(=O)c1c(N)n(C)c(=O)n(C)c1=O | . | . | . | . | . | / | / | /
Nc1[nH]nc2nc3ccccc3cc12 | . | . | . | . | . | / | / | /
CCN(CC)CCCN(C(=O)c1ccccc1C)c1nc(-c2ccc(OC)cc2)cs1 | . | . | . | 145.0 | . | . | . | .
CC1CCN(S(=O)(=O)c2ccc(S(=O)(=O)NCC(=O)C(C)(C)C)cc2)CC1 | . | . | . | 32.0[inhibitor] | 23.0[inhibitor] | . | . | .
CC12CCC(=O)N1C(C(=O)Nc1cc(Cl)ccc1N1CCCC1)CS2 (stereo unspecified) | / | . | / | / | / | / | / | /
Cc1cc(C)nc(SCC(=O)n2c3c(c4ccccc42)CCCC3)n1 | . | . | . | . | 153 | . | . | .
CCN(CC)C(=O)CC(c1cc(OC)c(OC)c(OC)c1)c1c(OC)cc(OC)c2c(-c3ccccc3)cc(=O)oc12 (stereo unspecified) | . | . | / | 160.0 | 133.0 | . | . | .
CCOc1ccc(CC(=NCCc2ccccc2)C2=C(O)CC(C)(C)CC2=O)cc1OCC | . | . | . | . | 146.0 | . | . | .
COc1cccc(C(=O)OCC(=O)Nc2ccc(N3CCOCC3)cc2)c1 | / | . | / | / | / | / | / | /
Cc1nc(SCC(=O)O)c(C#N)c(-c2ccco2)c1C(=O)N(C)C | . | . | . | . | . | / | / | /
CC1CN(c2nc3ccccc3nc2C(C#N)C(=O)NC2CCCCC2)CC(C)O1 (stereo unspecified) | . | / | / | 22 | 15[inhibitor] | . | . | .
NCC12CC3CC(C1)CC(c1ccc(Br)cc1)(C3)C2 | . | . | . | 153.0 | . | . | . | .
COc1cc(C(=S)N2CCOCC2)cc(OC)c1OC(=O)c1ccc(C)cc1 | . | . | . | . | . | / | / | /
O=C(Cc1ccccc1)Nc1nc(-c2cccc([N+](=O)[O-])c2)cs1 | . | . | . | . | . | / | / | /
O=C(/C=C/c1ccncc1)c1cc(Cl)ccc1O | . | . | . | . | . | / | / | /
Cc1cc(C)cc(N=Cc2ccc([N+](=O)[O-])s2)c1 | . | . | . | . | . | / | / | /
O=C(c1c[nH]c(C(=O)C(Cl)(Cl)Cl)c1)c1ccc(F)cc1F | . | . | . | . | . | / | / | /
COc1ccc(NC(=O)Cn2nnc(C(=O)NCCc3ccccc3)c2N)c(OC)c1 | . | . | . | . | . | / | / | /
SMILES | MEKK2 mut-MEK5 | dFosB act | DNA FID counter | MEKK2wt PB1 HTS | MEKK3 PB1 HTS | MEKK2wt confirm | MEKK2mut confirm | MEKK3 confirm
CCNC(=S)NC1CC2CCCC(C1)N2Cc1ccco1 (stereo unspecified) | . | . | . | . | 81[inhibitor] | . | . | .
CCN(CC)CCCN(C(=O)c1ccccc1F)c1nc(-c2ccc(OC)cc2)cs1 | . | . | . | 156.0 | . | . | . | .
COc1cccc(-c2cc3nc(-c4ccccc4)cc(N4CCC5(CC4)OCCO5)n3n2)c1 | 25 | . | . | 137 | 125 | . | . | .
CCC(=O)Oc1ccc(C(=O)Nc2c[nH]c(=O)[nH]c2=O)cc1 | . | . | . | . | 69[inhibitor] | . | . | .
COc1ccc(CCNC(=O)c2cccc(NC(=O)CC3SC(N4CCCCC4)=NC3=O)c2)cc1OC (stereo unspecified) | . | . | . | . | . | / | / | /
CCn1c(N2CCN(C(=O)C34CC5CC(CC(C5)C3)C4)CC2)nc2ccccc21 | . | . | . | 0.0[inhibitor] | 0.0[inhibitor] | . | . | .
CCCCCN(C(=O)CCC(=O)OCC(=O)N(CC)C1CCCCC1)c1c(N)n(CCCC)c(=O)[nH]c1=O | / | . | / | / | / | / | / | /
O=C(NCCCN1CCOCC1)c1ccccc1 | . | . | . | . | . | / | / | /
CCOC(=O)c1ccc(NC(=O)CCc2nc(-c3ccccc3)no2)cc1 | . | . | . | . | 130 | . | . | .
CC1=C(C#N)C(c2cn(-c3ccccc3)nc2-c2cccs2)C(C#N)=C(C)N1 | . | . | . | . | . | / | / | /
CC(C)c1ccccc1NC(=S)NC1CCN(Cc2ccccc2)CC1 | . | . | . | 138 | . | . | . | .
O=C(CCC1CCCCC1)NCCN1C2=NC[C@H](Cc3ccccc3)N2C[C@H]1Cc1ccc(O)cc1 | . | . | . | 163.0 | . | . | 89.0 | .
N#CC1=C(N)Oc2n[nH]c(-c3cccs3)c2C1c1cccnc1 (stereo unspecified) | . | . | . | . | 123 | . | . | .
COCCCC1CCN(C(=O)C2CCC(=O)N(Cc3ccccc3F)C2)CC1 (stereo unspecified) | . | . | . | . | . | / | / | /
Cc1cc(Br)ccc1NC(=O)CCSc1ccccc1 | . | . | . | . | . | / | / | /
CCOc1ccc(CNCCNC(=O)c2nonc2N)cc1 | . | . | . | . | . | / | / | /
CCN(CC)C(=O)CC(c1cc(OC)c(OC)c(OC)c1)c1c(OC)cc(OC)c2ccc(=O)oc12 (stereo unspecified) | . | . | / | 151.0 | . | . | . | .
Cc1ccc(C(=O)N/C(=C\c2ccc(-c3ccccc3[N+](=O)[O-])o2)C(=O)NCCCN(C)C)cc1 | 25.0 | . | . | . | . | . | . | .
COc1cc(C(=O)NCCC(=O)NCCN2CCCCCC2)cc(OC)c1OC | . | . | . | 143 | . | . | . | .
COc1cc(C(=S)N2CCOCC2)cc(OC)c1OC(=O)c1cccc(C)c1 | 25 | . | . | . | . | . | . | .
CCC12CN3CCN(CC(C3)/C1=N\NC(=O)Nc1ccccc1)C2 | . | . | . | . | 129 | . | . | .
Cc1ccccc1Nc1nnc(SCC(=O)Nc2ccccc2[N+](=O)[O-])s1 | . | . | . | . | 133 | . | . | .
CC1CC(C)CN(C(=O)COC(=O)c2cccc([N+](=O)[O-])c2)C1 (stereo unspecified) | . | . | . | . | 48.0[inhibitor] | . | . | .

Compound activity as filed in PubChem BioAssay.
